This passage reports growth inhibition results from PubChem BioAssay (NCI).

A short description of this assay: NCI Yeast Anticancer Drug Screen. Data for the rad50EPP+ strain (AID 151).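 Note: 0% = growth of vehicle-treated control cultures.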 The note with it: S. cerevisiae rad50 mutant strain, hits give high values. The protocol: Growth inhibition of yeast strains with defined genetic alterations is measured as a screen for potential anti-cancer activity. Selected strains with alterations in DNA damage repair or cell cycle control were exposed to compounds and growth inhibition was measured relative to vehicle treated controls. The strain used in this assay is rad50EPP+

The structures appear in SMILES notation. The panel holds about 79,000 compounds, 15% with a hit somewhere; the sample as a whole holds those more often. A number with no mark means an inactive call. Calls of active or inactive are those of the source. Cut-off read from the data, not from the text of the source: active = growth inhibition above about 70%; inactive = the rest.

In the case of `CCOC(=O)c1cnc2c(C(F)(F)F)cccc2c1N=[N+]=[N-]`, the growth inhibition by setting is: (at 1.2 µM) 4%; (at 3.7 µM) 0%; (at 11.0 µM) -5%; (at 33.0 µM) 86% (active); (at 100.0 µM) 97% (active).

`COc1ccc2sc3cccc(NCCN(C)C)c3c(=O)c2c1`: the growth inhibition by setting is: (at 1.2 µM) 6%; (at 3.7 µM) 8%; (at 11.0 µM) 17%; (at 33.0 µM) 25%; (at 100.0 µM) 61%.

For `N/C(=N\OC(=O)NC(Cl)=C(Cl)Cl)c1cc(C(F)(F)F)cc(C(F)(F)F)c1`, the growth inhibition (at 1.2 µM) is -30%; the growth inhibition (at 3.7 µM) is -48%; the growth inhibition (at 11.0 µM) is -43%; the growth inhibition (at 33.0 µM) is -35%; the growth inhibition (at 100.0 µM) was 17%.

As to `O=C1OC(CCl)CN1/N=C/c1ccc([N+](=O)[O-])o1` (stereo not given), the growth inhibition was -3% (at 1.2 µM); -17% (at 3.7 µM); 14% (at 11.0 µM); 47% (at 33.0 µM); 73% (active) (at 100.0 µM).

Turning to `[N-]=[N+]=NC1=C(c2ccccn2)C(=O)c2cccc3cccc1c23`, the growth inhibition reads like this: (at 1.2 µM) 9%; (at 3.7 µM) 16%; (at 11.0 µM) 31%; (at 33.0 µM) 74% (active); (at 100.0 µM) 93% (active).

`CCCCN1C(=O)N(c2ccc(OCC)cc2)C2N(CCCC)C1C(C)(C)C2(C)C` (stereo not given): the growth inhibition reads like this: (at 1.2 µM) -7%; (at 3.7 µM) -6%; (at 11.0 µM) 7%; (at 33.0 µM) 19%; (at 100.0 µM) 30%.

Regarding `c1ccc2c(c1)c1ncccc1c1nccnc21`, the growth inhibition runs as follows: (at 1.2 µM) 15%; (at 3.7 µM) 33%; (at 11.0 µM) 43%; (at 33.0 µM) 69%; (at 100.0 µM) 63%.

For `Cc1ccc(Nc2nc3c(=O)n(C)c(=O)n(C)c3nc2Nc2ccc(C)cc2)cc1`, the growth inhibition was 3% (at 1.2 µM); -2% (at 3.7 µM); -6% (at 11.0 µM); -16% (at 33.0 µM); 41% (at 100.0 µM).
